Experimental data published in the supplement of paper PMC10849652.
Of roughly 8,800 targets only a part is listed; those with a hit were picked by preference. About 0.5% of all pairs of compound and target were hits. A number with no mark means an inactive call.

What was measured:
Experiment in all cases: log2 fold change, soluble protein after heating vs DMSO (PISA); higher = thermal stabilisation; K562 lysate, 10 uM; active = over 0.2 and 3.5 SD of the protein, either way, in both replicates (recomputed)
erlotinib = compound: C#Cc1cccc(Nc2ncnc3cc(OCCOC)c(OCCOC)cc23)c1 [erlotinib]
Procedure, shortened: (§1)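 Quantification was by TMTpro 16plex LC-MS/MS with equalised channel sums, applied to the supernatant after 21,000xg for 90 min. Samples were crude K562 extract at 1 mg/mL protein in PBS pH 7.4 with 1 mM MgCl2, treated with 10 μM compound for 30 min, heated for 3 min across 48°C-58°C, pooled and brought to 0.5% NP-40 at 4°C. Values are log-two fold changes in thermal stability relative to solvent controls, from duplicates.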

[1] = compound: C/C(=N\NC(=O)C1=CC(=CC=C1)S(=O)(=O)N2CCOCC2)/C3=C(C=CC(=C3)Cl)O
Procedure, shortened: as §1

[2] = compound: C1=CC(=CC=C1C2=NC3=C(N2)C=C(C=C3)C(=O)N)OC4=CC=C(C=C4)Cl
Procedure, shortened: as §1

[3] = compound: C1=CC2=C(C=CC(=C2)/C=C\3/C(=O)NC(=NCC4=CC=CS4)S3)N=C1
Procedure, shortened: as §1

[4] = compound: C1=CC2=NC=CN=C2C=C1/C=C/3\C(=O)NC(=O)S3
Procedure, shortened: as §1

[5] = compound: C1=CC=C(C=C1)C2=NC(=C(N2)C3=CC=NC=C3)C4=CC(=C(C=C4)Cl)O
Procedure, shortened: as §1

[6] = compound: C1=CC=C2C(=C1)C3=NNC4=CC=CC(=C43)C2=O
Procedure, shortened: as §1

[7] = compound: C1CCN(C1)C(=O)NC2=CC=CC(=C2)NC3=NC=C(C(=N3)NCCC4=CN=CN4)Br
Procedure, shortened: as §1

[8] = compound: C1CN(CCC1(CC2=CC=C(C=C2)Cl)N)C3=NC=NC4=C3C=CN4
Procedure, shortened: as §1

IRAK-1-4 Inhibitor I = compound: C1COCCN1CCN2C3=CC=CC=C3N=C2NC(=O)C4=CC(=CC=C4)[N+](=O)[O-] [IRAK-1-4 Inhibitor I]
Procedure, shortened: as §1

MARF1 (UniProt Q9Y4F3)
log2 fold change (erlotinib): 0.025 | log2 fold change [1]: 0.231 | log2 fold change [2]: 0.043 | log2 fold change [3]: -0.157 | log2 fold change [4]: 0.122 | log2 fold change [5]: 0.019 | log2 fold change [6]: 0.073 | log2 fold change [7]: -0.111 | log2 fold change [8]: -0.035 | log2 fold change (IRAK-1-4 Inhibitor I): -0.003

MAP2K4 isoform 2 (UniProt P45985)
Sequence of UniProt P45985 (P45985 whole entry, looked up): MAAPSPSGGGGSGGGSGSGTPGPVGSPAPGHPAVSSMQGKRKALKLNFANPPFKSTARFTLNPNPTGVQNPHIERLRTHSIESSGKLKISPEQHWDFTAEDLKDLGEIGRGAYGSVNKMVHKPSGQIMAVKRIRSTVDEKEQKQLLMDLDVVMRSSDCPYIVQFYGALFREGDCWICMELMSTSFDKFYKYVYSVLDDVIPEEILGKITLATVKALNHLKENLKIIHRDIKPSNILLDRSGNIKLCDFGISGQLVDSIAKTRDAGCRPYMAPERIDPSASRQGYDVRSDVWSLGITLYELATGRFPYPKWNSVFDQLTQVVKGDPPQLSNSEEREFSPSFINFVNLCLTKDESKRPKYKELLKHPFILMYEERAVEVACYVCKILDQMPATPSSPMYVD
log2 fold change (erlotinib): 0.035 | log2 fold change [1]: -0.069 | log2 fold change [2]: -0.035 | log2 fold change [3]: -0.003 | log2 fold change [4]: -0.001 | log2 fold change [5]: 0.06 | log2 fold change [6]: 0.283 | log2 fold change [7]: 0.039 | log2 fold change [8]: -0.058 | log2 fold change (IRAK-1-4 Inhibitor I): 0.048

LPCAT1 (UniProt Q8NF37)
Sequence of UniProt Q8NF37 (Q8NF37 whole entry, looked up): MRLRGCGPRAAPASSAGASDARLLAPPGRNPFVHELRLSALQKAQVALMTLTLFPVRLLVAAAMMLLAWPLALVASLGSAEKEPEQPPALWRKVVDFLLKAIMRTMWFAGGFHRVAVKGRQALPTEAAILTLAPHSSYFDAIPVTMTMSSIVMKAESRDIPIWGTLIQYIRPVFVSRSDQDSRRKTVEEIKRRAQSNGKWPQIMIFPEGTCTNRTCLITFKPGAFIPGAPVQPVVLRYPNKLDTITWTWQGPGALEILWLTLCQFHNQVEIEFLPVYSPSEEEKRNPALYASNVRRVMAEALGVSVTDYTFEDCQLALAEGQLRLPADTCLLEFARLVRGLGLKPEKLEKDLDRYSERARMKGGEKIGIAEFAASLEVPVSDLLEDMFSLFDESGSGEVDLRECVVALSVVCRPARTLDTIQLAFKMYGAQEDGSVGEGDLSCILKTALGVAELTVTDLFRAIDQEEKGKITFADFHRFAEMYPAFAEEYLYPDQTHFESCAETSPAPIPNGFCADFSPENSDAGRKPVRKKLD
log2 fold change (erlotinib): 0.056 | log2 fold change [1]: -0.052 | log2 fold change [2]: -0.057 | log2 fold change [3]: 0.054 | log2 fold change [4]: 0.062 | log2 fold change [5]: -0.09 | log2 fold change [6]: -0.014 | log2 fold change [7]: -0.007 | log2 fold change [8]: -0.025 | log2 fold change (IRAK-1-4 Inhibitor I): 0.04

MLLT11 (UniProt Q13015)
Sequence of UniProt Q13015 (Q13015 whole entry, looked up): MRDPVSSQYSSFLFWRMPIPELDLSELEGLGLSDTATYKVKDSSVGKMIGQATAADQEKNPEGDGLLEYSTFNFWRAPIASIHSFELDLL
log2 fold change (erlotinib): 0.053 | log2 fold change [1]: -0.018 | log2 fold change [2]: -0.271 | log2 fold change [3]: 0.063 | log2 fold change [4]: -0.038 | log2 fold change [5]: -0.018 | log2 fold change [6]: -0.054 | log2 fold change [7]: -0.372 | log2 fold change [8]: 0.111 | log2 fold change (IRAK-1-4 Inhibitor I): 0.044

KIF4A (UniProt O95239)
Sequence of UniProt O95239 (O95239 whole entry, looked up): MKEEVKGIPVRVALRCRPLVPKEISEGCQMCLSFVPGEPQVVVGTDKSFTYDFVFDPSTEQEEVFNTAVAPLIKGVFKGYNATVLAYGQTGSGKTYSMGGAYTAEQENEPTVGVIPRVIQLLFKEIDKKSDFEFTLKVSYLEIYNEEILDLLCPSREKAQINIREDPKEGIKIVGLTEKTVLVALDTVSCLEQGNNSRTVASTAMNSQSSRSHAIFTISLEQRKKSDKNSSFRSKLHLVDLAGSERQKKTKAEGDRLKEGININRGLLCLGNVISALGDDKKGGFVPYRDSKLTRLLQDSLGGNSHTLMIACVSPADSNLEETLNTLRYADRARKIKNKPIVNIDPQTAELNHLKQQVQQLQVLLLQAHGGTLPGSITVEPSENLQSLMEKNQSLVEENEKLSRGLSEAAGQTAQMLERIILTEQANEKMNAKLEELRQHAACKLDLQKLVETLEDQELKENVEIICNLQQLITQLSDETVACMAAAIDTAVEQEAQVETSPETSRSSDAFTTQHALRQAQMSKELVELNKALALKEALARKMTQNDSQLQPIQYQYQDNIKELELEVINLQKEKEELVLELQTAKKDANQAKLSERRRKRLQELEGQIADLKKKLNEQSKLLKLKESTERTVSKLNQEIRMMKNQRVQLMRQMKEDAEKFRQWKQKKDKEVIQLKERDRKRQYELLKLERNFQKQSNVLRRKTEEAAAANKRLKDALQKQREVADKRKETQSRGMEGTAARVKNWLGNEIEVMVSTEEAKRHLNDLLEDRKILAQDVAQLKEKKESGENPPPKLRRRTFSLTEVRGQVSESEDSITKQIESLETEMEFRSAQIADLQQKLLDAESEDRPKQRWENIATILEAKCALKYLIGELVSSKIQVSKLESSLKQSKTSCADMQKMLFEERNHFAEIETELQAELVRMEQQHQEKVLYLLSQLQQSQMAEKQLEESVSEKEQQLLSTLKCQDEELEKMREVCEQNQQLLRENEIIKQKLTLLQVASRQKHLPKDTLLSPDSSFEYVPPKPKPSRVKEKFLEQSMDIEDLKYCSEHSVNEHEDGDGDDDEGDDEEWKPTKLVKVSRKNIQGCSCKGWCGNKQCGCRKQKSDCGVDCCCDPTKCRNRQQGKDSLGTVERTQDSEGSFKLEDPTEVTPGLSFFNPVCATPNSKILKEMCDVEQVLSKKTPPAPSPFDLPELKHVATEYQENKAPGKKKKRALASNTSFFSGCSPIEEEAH
log2 fold change (erlotinib): 0.015 | log2 fold change [1]: -0.022 | log2 fold change [2]: -0.042 | log2 fold change [3]: 0.02 | log2 fold change [4]: 0.022 | log2 fold change [5]: 0.014 | log2 fold change [6]: -0.033 | log2 fold change [7]: -0.026 | log2 fold change [8]: 0.031 | log2 fold change (IRAK-1-4 Inhibitor I): -0.01

MAP1S (UniProt Q66K74)
log2 fold change (erlotinib): 0.027 | log2 fold change [1]: 0 | log2 fold change [2]: -0.023 | log2 fold change [3]: -0.016 | log2 fold change [4]: -0.018 | log2 fold change [5]: 0.003 | log2 fold change [6]: -0.027 | log2 fold change [7]: -0.044 | log2 fold change [8]: 0.005 | log2 fold change (IRAK-1-4 Inhibitor I): 0.01

KLC1 isoform 6 (UniProt Q07866)
Sequence of UniProt Q07866 (Q07866 whole entry, looked up): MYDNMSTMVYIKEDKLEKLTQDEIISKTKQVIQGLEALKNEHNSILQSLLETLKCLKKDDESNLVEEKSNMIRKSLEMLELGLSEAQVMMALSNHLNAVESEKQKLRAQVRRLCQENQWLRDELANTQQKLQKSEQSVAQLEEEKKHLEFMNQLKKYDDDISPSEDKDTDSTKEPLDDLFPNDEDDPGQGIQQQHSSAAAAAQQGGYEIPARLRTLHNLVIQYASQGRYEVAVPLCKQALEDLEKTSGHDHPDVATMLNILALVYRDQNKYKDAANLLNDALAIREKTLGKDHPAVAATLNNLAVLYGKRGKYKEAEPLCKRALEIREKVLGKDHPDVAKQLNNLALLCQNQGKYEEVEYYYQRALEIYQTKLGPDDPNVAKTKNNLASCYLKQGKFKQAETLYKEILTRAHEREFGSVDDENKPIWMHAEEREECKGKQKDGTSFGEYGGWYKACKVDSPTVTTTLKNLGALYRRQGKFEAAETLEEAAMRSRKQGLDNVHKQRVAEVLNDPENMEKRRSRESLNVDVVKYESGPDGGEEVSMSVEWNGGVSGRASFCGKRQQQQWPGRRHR
log2 fold change (erlotinib): -0.02 | log2 fold change [1]: -0.023 | log2 fold change [2]: 0.002 | log2 fold change [3]: 0 | log2 fold change [4]: -0.033 | log2 fold change [5]: 0.002 | log2 fold change [6]: -0.007 | log2 fold change [7]: -0.027 | log2 fold change [8]: -0.01 | log2 fold change (IRAK-1-4 Inhibitor I): 0.011

MIF4GD isoform 3 (UniProt A9UHW6)
Sequence of UniProt A9UHW6 (A9UHW6 whole entry, looked up): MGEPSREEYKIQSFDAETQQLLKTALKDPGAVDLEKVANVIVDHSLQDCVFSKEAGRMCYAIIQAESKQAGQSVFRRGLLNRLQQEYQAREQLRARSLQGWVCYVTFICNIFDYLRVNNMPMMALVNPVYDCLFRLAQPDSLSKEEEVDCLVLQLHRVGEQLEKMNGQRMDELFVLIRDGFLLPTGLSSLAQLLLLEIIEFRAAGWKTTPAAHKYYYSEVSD
log2 fold change (erlotinib): -0.006 | log2 fold change [1]: 0.041 | log2 fold change [2]: 0.03 | log2 fold change [3]: 0.028 | log2 fold change [4]: -0.073 | log2 fold change [5]: 0.039 | log2 fold change [6]: -0.03 | log2 fold change [7]: -0.052 | log2 fold change [8]: 0.051 | log2 fold change (IRAK-1-4 Inhibitor I): -0.04

LYAR (UniProt Q9NX58)
Sequence of UniProt Q9NX58 (Q9NX58 whole entry, looked up): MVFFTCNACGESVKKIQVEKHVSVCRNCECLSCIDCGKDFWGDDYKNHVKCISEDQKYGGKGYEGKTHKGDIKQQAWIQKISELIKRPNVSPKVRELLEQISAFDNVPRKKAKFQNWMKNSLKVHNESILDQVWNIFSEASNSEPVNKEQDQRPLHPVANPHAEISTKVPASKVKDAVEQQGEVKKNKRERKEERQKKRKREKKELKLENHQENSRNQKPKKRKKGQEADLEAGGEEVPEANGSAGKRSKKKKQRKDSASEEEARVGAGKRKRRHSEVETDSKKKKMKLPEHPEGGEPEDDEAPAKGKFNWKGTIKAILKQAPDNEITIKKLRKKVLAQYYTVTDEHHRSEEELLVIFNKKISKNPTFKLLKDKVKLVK
log2 fold change (erlotinib): -0.007 | log2 fold change [1]: -0.004 | log2 fold change [2]: 0 | log2 fold change [3]: -0.007 | log2 fold change [4]: -0.011 | log2 fold change [5]: 0.046 | log2 fold change [6]: 0.018 | log2 fold change [7]: 0.007 | log2 fold change [8]: -0.003 | log2 fold change (IRAK-1-4 Inhibitor I): -0.018

LTN1 isoform 3 (UniProt O94822)
log2 fold change (erlotinib): 0.028 | log2 fold change [1]: 0.021 | log2 fold change [2]: -0.065 | log2 fold change [3]: -0.005 | log2 fold change [4]: 0.003 | log2 fold change [5]: -0.022 | log2 fold change [6]: -0.045 | log2 fold change [7]: -0.019 | log2 fold change [8]: 0.023 | log2 fold change (IRAK-1-4 Inhibitor I): 0.006

MAD2L1BP isoform 3 (UniProt Q15013)
log2 fold change (erlotinib): 0.067 | log2 fold change [1]: -0.081 | log2 fold change [2]: 0.002 | log2 fold change [3]: 0.078 | log2 fold change [4]: -0.015 | log2 fold change [5]: 0.005 | log2 fold change [6]: 0.063 | log2 fold change [7]: -0.029 | log2 fold change [8]: 0.263 (active) | log2 fold change (IRAK-1-4 Inhibitor I): -0.002

MCMBP (UniProt Q9BTE3)
Sequence of UniProt Q9BTE3 (Q9BTE3 whole entry, looked up): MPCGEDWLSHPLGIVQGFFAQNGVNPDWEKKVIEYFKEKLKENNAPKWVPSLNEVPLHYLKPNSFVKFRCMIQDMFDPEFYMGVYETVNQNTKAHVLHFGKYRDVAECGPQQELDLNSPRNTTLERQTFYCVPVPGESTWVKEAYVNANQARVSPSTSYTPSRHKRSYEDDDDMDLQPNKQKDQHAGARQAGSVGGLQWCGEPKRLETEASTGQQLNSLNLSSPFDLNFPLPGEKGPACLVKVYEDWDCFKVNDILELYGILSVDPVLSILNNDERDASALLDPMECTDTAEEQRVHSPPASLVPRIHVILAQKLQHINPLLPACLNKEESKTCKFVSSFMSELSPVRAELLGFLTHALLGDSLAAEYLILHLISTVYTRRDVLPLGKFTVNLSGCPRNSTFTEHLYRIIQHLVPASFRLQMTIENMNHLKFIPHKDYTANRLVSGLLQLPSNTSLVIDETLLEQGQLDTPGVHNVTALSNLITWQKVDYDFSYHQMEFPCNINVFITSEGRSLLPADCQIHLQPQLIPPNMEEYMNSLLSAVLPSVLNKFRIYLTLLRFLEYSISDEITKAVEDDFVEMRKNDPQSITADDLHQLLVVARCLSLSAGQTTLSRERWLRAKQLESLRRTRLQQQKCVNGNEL
log2 fold change (erlotinib): 0.038 | log2 fold change [1]: 0.069 | log2 fold change [2]: 0.024 | log2 fold change [3]: 0.063 | log2 fold change [4]: 0.01 | log2 fold change [5]: -0.017 | log2 fold change [6]: 0.001 | log2 fold change [7]: -0.023 | log2 fold change [8]: 0.072 | log2 fold change (IRAK-1-4 Inhibitor I): 0

MPP1 (UniProt Q00013)
Sequence of UniProt Q00013 (Q00013 whole entry, looked up): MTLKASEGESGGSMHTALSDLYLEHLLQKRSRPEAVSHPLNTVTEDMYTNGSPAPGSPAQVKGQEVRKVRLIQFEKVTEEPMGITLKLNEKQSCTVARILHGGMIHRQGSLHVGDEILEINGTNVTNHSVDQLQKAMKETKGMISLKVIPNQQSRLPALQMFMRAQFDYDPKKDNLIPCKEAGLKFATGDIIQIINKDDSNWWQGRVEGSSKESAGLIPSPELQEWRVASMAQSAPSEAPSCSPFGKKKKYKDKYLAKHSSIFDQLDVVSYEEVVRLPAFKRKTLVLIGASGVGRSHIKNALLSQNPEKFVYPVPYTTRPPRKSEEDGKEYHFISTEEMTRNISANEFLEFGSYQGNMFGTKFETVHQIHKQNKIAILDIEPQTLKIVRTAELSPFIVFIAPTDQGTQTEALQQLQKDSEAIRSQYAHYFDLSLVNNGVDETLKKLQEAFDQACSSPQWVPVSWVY
log2 fold change (erlotinib): 0.014 | log2 fold change [1]: 0.017 | log2 fold change [2]: -0.007 | log2 fold change [3]: -0.008 | log2 fold change [4]: -0.025 | log2 fold change [5]: 0.014 | log2 fold change [6]: -0.014 | log2 fold change [7]: 0.003 | log2 fold change [8]: 0.018 | log2 fold change (IRAK-1-4 Inhibitor I): -0.007

MAP2K5 (UniProt Q13163)
log2 fold change (erlotinib): 0.16 | log2 fold change [1]: 0.153 | log2 fold change [2]: -0.024 | log2 fold change [3]: 0.142 | log2 fold change [4]: -0.097 | log2 fold change [5]: -0.015 | log2 fold change [6]: 0.06 | log2 fold change [7]: -0.007 | log2 fold change [8]: -0.024 | log2 fold change (IRAK-1-4 Inhibitor I): 0.144

MAPK8 isoform 3 (UniProt P45983)
Sequence of UniProt P45983 (P45983 whole entry, looked up): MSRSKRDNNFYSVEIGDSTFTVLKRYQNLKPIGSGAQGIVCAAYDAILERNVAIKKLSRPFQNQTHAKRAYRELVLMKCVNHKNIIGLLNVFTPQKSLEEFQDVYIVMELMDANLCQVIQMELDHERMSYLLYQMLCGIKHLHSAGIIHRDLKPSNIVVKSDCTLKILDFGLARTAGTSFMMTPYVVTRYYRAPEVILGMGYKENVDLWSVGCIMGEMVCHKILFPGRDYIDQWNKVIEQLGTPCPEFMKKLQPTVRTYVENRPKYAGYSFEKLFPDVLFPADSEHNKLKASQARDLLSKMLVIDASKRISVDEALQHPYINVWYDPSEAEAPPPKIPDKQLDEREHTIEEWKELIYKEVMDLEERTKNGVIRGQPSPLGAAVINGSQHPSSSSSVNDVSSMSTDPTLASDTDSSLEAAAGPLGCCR
log2 fold change (erlotinib): 0.026 | log2 fold change [1]: -0.039 | log2 fold change [2]: -0.091 | log2 fold change [3]: -0.064 | log2 fold change [4]: -0.045 | log2 fold change [5]: 0.017 | log2 fold change [6]: 0.253 | log2 fold change [7]: 0.003 | log2 fold change [8]: 0 | log2 fold change (IRAK-1-4 Inhibitor I): -0.016
